# Pf Dd2 growth – qHTS Primary assay for Inhibitors of Plasmodium falciparum Dd2 growth in vitro | P. falciparum Dd2 growth, SYBR Green, 72 h | 120,000 tested, 4.3% active | AID 1347417, 2020 | Potency, µM (doses to about 28.9 µM), without a hit: top-dose activity, negative = inhibition, usual class: inhibitors; active means well fitted inhibition curve with a large enough effect;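 further: plate controls were DMSO vehicle for no effect and reference drug for full effect; nearly all actives have a fitted effect of over 65% in size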
#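 Infected erythrocytes (Dd2, 0.3% parasitemia, 2.5% hematocrit final) are added to compound in RPMI-1640/Albumax II medium, grown 72 h at 37C in low oxygen, then lysed with saponin/Triton-X containing SYBR Green and read by fluorescence.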
# Numbers without * were called inactive; i = inactive; [ ] = remark or other dose. Many of the other results were omitted from the sample, so hits are more common in it than they were. Potency means the concentration at half of the fitted maximal effect.
SMILES,Pf Dd2 growth
COc1ccc(-c2ccnc(N[C@H]3CO[C@H]4[C@@H]3OC[C@H]4OC(=O)Nc3ccc(C(C)=O)cc3)n2)cc1,5.6µM*
COc1ccc(CN2CCc3nc(N4CCOCC4)[nH]c(=O)c3CC2)c(OC)c1OC,i[5.79 µM]
CN1CC(=O)N(C2CCNCC2)Cc2c(NC3CCCCCC3)ncnc21,-8%
Cc1ccc(-n2ncc(C(=O)NCc3ccccn3)c2C2CCN(C(=O)OC(C)(C)C)CC2)c(C)c1,i
CC(C)CCN(C)C(C)c1cccs1 (stereo not given),-10%[44.1 µM]
CCOC(=O)c1c(-c2ccc(OC)c(OC)c2)csc1NC(=O)c1ccc(F)cc1,6%
O=C(CN1CCCc2nc(C3CC3)ncc2C1=O)NCCCN1CCOCC1,13%
CCOc1ccc(S(=O)(=O)c2c(C(=O)c3ccc(CC)cc3)cnc3ccc(C)cc23)cc1,i
Cc1nn2c(c1-c1ccccc1[S+](C)(=O)[O-])N(Cc1ccccc1F)CCC2,i
O=C(N[C@@H]1COCC[C@@H]1OCc1ccccc1)c1ccc2ncsc2c1,24%
COc1ccc(NC(C)=O)cc1NC(=O)C[C@H]1NC(=O)c2ccccc2NC1=O,-6%
COc1cccc(CNC(=O)Cn2c(-c3cccc(Cl)c3)nc(C)c(CCO)c2=O)c1,i
COc1ccc(CNC(=O)N2C[C@@H](Oc3ccccc3)C[C@@H]2C(=O)N2CCOCC2)cc1,-3%
N#Cc1ccc(CN2CCC3(CC2)COc2ccccc2NC3=O)cc1,10µM*
COc1cccc(CNC(=O)[C@@H]2C[C@@H](O)CN2C2CCN(C(=O)CC3CCCC3)CC2)c1,i
O=C(c1ccc(Cl)cc1)N1CCOC(CN(C(=O)c2ccc(F)cc2)C2CCCC2)C1 (stereo not given),-2%
NCCC(=O)N1CCCC(N2CCN(Cc3ccc4c(c3)OCO4)CC2)C1 (stereo not given),-7%
Cc1cc(N2CCN(C)CC2)nc2ccc(NC(=O)Nc3ccc(Cl)cc3)cc12,11µM*
O=S(=O)(c1cnc[nH]1)N1CCC(c2nc(CCOCC3CCCC3)no2)C1 (stereo not given),i
Cc1nonc1CC(=O)N1CCc2ccc(S(=O)(=O)NCCC(C)O)cc2C1 (stereo not given),-4%
Cc1nn(-c2ccc(F)cc2)c(C)c1[C@@H]1C=C[C@@H](NC(=O)NC(C)C)C1,8.9µM*
CCn1ncc(N2CCCC(CC(=O)NCc3cccc(C)c3)C2)cc1=O (stereo not given),i
Cc1c(-c2ccc(F)cc2)[nH]c2ccc(CNC(=O)CN3CCOC3=O)cc12,-14%
CCCN(CC1CCOC1)C(=O)c1ccccc1Br (stereo not given),13%[5.79 µM]
CCOc1ccccc1NC(=O)c1c(NC(=O)C(C)Oc2ccc(Cl)cc2)sc2c1CCCCC2 (stereo not given),10µM*
SMILES,Pf Dd2 growth
CCc1ccccc1NC(=O)Cn1c(N(C)Cc2ccccc2)nc(C)cc1=O,-8%
COc1ccc(C2c3c(-c4ccc(F)cc4)n[nH]c3C(=O)N2c2ccccc2)cc1OC (stereo not given),-4%
O=C(NC1CCCC1)c1ccc2c(=O)n(Cc3ccccc3)c(SCc3ccc([N+](=O)[O-])cc3)nc2c1,3.2µM*
Cc1onc(-c2cnn(C)c2NCCc2ccccc2)c1C(=O)N1CCN(C)C(=O)C1,-12%[44.1 µM]
COc1ccc(C[C@H](NC(=O)[C@@]2(O)C[C@@H](O)[C@H](O)[C@@H](NC(=O)CC(C)(C)C)C2)C(N)=O)cc1,9%
c1ccc(Oc2ccccc2-c2cc3c(cn2)CN(Cc2ccncc2)CCN3)cc1,8.9µM*
CCCCc1ccc(Nc2cc(C)nc(-n3nc(C)cc3C)n2)cc1,2.8µM*
CCC(Sc1nc2c(sc3ccccc32)c(=O)n1CCc1ccc(OC)c(OC)c1)C(=O)N(CC)CC (stereo not given),4µM*
CC(C)n1ccnc1CN1CCCC12CCN(c1ccc(C(F)(F)F)cn1)CC2,13µM*
CCOC(=O)c1cc(-c2ccc(C)cc2)n(CC(=O)Nc2ccc(OC)c(Cl)c2)c1C,0%
COc1ccccc1-c1cnc(Nc2ccc3c(c2)OCCO3)c2c1CCO2,-25%[44.1 µM]
COc1ccc2c(CNCc3ccco3)c(C(=O)O)n(Cc3ccccc3)c2c1,-8%
CN1CCN(c2cc(=O)c3ccnc(-c4ccnn4C)c3o2)CC1,-18%[44.1 µM]
O=C1CCN(C(=O)c2cccnc2)CCCC(C(=O)N2CCN(Cc3ccccc3F)CC2)CCN1 (stereo not given),-5%
Cc1ccc2cc3cc(C(=O)N(C)c4ccccc4C)oc3nc2c1,11µM*
C#CCOc1c(Br)cc(C2C(C(=O)OC)=C(C)NC3=C2C(=O)c2ccccc23)cc1OCC (stereo not given),i
CN(Cc1ccccn1)c1ccc(-c2nc(Cc3ccc(F)cc3)no2)cn1,-27%
CC(C)CC(=O)N1CCC(N2CC(OCC3CC3)C23CCOCC3)CC1 (stereo not given),-20%
C#CCNC(=O)c1nc(-c2ccsc2)c2cnccn12,-11%[44.1 µM]
CCOc1ccccc1C(=O)N1CC2CC(C1)[C@H]1CCCC(=O)N1C2 (stereo not given in full),5%
CCOC1CCOC2(CCN(C(=O)c3ccco3)CC2)C1 (stereo not given),26%
COc1ccc(C(=O)N2CCC3(CC2)COc2ccccc2[S+](=O)([O-])N3)cc1,0%
COc1ccc(C(=O)N2CCCC2C(=O)Nc2ccccc2Oc2cccnc2)o1 (stereo not given),-9%
COc1ccc(C(=O)N2CCC([C@H]3[C@@H](OC)C(=O)N3C(C)C)CC2)c(OC)n1,-1%
O=C(NCc1ccccc1)C1CCCN(C2CCN(C(=O)c3ccco3)CC2)C1 (stereo not given),-18%
SMILES,Pf Dd2 growth
Cc1ccc(-n2ncc(C(=O)N3CCN(c4ccccn4)CC3)c2C2CCN(C(=O)OC(C)(C)C)CC2)cc1,18%
CS(=O)(=O)c1ccc(CC(=O)N2CCc3n[nH]c(=O)n3CC2)cc1,43%
COc1ccc(-c2cc(-c3cccc(NC(C)=O)c3)cn3cncc23)cn1,2µM*
COC(=O)N1CCn2ncc(C(=O)Nc3ccc(Cl)cc3Cl)c2C1,-3%
COc1ccc(C(C)=O)cc1CSc1nc(NCCc2ccccc2)c2ccccc2n1,11µM*
O=C(Nc1cccc(C(F)(F)F)c1)c1nc2c(o1)CCN(Cc1ccccc1F)CC2,i
Cc1cccc(N2CCN(C(=O)c3ccc4c(c3)c(C)c(C)n4C)CC2C)c1 (stereo not given),i
O=C1NCc2ccccc2CC12CCN(Cc1cc(F)ccc1F)C2 (stereo not given),-16%
O=C1NC(=NC2CCCCC2)C2(CCCN(Cc3ccccc3)C2)N1c1cc(F)cc(F)c1 (stereo not given),7.1µM*
O=C(c1csc2nc(-c3ccc(C(F)(F)F)cc3)cn12)N1CCN2CCCC2C1 (stereo not given),4%
Cn1c(CO[C@H]2CN(Cc3ccncc3F)C[C@H]2F)nc2ccccc21,18%[44.1 µM]
Cc1cc(C)nc(N2CC3CCC(C2)N3CC(F)(F)F)c1,i
CC(=O)N1CCC(C(=O)Nc2nc3c(s2)C[C@]2(C)CC[C@@H]4[C@H](OC(=O)[C@H]4C)[C@H]2[C@@H]3C)CC1,i
COc1cccc(Nc2ccc3c(n2)C(C)(C(=O)NCCc2ccccn2)CN(C)C3)c1 (stereo not given),3.2µM*
